# Measured values taken from PubChem BioAssay (Tox21).
# “And” between values parts separate entries of the source, which are not always exact repeats. Equal values may be shown once. Results filed as inconclusive are left out. Where a call stands in place of a potency, no number is given. More than one record can exist for a structure, and the calls need not agree. The source made the active and inactive calls. Unless noted, the call rests on the fitted dose curve; in most records, active means well fitted curve in the direction sought with a large enough effect in the repeat runs; inconclusive means weak or mixed curves; inactive means no such curve, though single readings can be large; an effect the other way counts as inactive or inconclusive.
# Tests used:
# [1] = qHTS assay to identify small molecule antagonists of the estrogen related receptor (ERR) signaling pathway from Tox21 library - cell viability counter screen (AID 1224834); further: nearly all actives have a fitted effect of over 30% in size; further: potency means the concentration at half of the fitted maximal effect
# Procedure, shortened: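 ERR cells, 2,000/well; 6 h settle at 37 C/5% CO2; pin-tool compound transfer in DMSO; 17.5 h at 37 C; CellTiter-Fluor, 30 min; fluorescence intensity.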
# [2] = target: Luciferin 4-monooxygenase (Photinus pyralis) (UniProt P08659); assay: qHTS assay to identify small molecule inhibitors of firefly luciferase (AID 1224835); further: nearly all actives have a fitted effect of over 25% in size
# Procedure, shortened: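 Quantitative HTS format; KM concentrations of both substrates. Purified P. pyralis FLuc activity quantified from luminescence images.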
# [3] = qHTS assay to identify small molecule antagonists of the constitutive androstane receptor (CAR) signaling pathway - cell viability counter screen (AID 1224837); further: nearly all actives have a fitted effect of over 45% in size
# Procedure, shortened: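 Viability was measured with CellTiter-Fluor in a HepG2 line carrying stably transfected hCAR and a CYP2B6-2.2kb construct. Cells were exposed for 23 hr at 37 C to 15 compound concentrations with 50 nM CITCO as agonist.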
# [4] = target: Nuclear receptor subfamily 1 group I member 3 (Homo sapiens) (UniProt Q14994); assay: qHTS assay to identify small molecule antagonists of the constitutive androstane receptor (CAR) signaling pathway (AID 1224838);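 further: HepG2 cells stably expressing hCAR with CYP2B6 luciferase reporter stimulated by CITCO; nearly all actives have a fitted effect of over 40% in size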; further: potency means the concentration at half of the fitted maximal effect
# Procedure, shortened: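 Antagonist mode used CITCO at a final 50 nM to activate CAR in human hepatoma HepG2 cells carrying stable hCAR and a 2.2 kb CYP2B6 promoter-luciferase construct. Compounds were tested at 15 concentrations over 24 h, with luminescence as the end point.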
# [5] = target: Nuclear receptor subfamily 1 group I member 3 (Homo sapiens) (UniProt Q14994); assay: qHTS assay to identify small molecule agonists of the constitutive androstane receptor (CAR) signaling pathway (AID 1224839); further: nearly all actives have a fitted effect of over 15% in size
# Procedure, shortened: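 Stable hCAR/CYP2B6-2.2kb HepG2 line in DMEM with 10% FBS; compounds (15 concentrations) and 0.75 uM PK11195 final, 24 h at 37 C/5% CO2, then ONE-Glo luminescence after 30 min.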
# [6] = qHTS assay to identify small molecule antagonists of the estrogen related receptor signaling pathway with the pleiotropic PPARgamma coactivator (PGC) from Tox21 10K library - cell viability counter screen (AID 1224840; active means well fitted cell-killing curve with a large enough effect in the repeat runs, not every such curve was filed as active; further: nearly all actives have a fitted effect of over 40% in size; further: potency means the concentration at half of the fitted maximal effect)
# Procedure, shortened: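 Multiplexed viability counter screen in the PGC/ERR cell line: cells treated with DMSO-dissolved compounds for 17.5 hours at 37 C, then viability measured as CellTiter-Fluor fluorescence.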
# [7] = target: Thyrotropin receptor (Homo sapiens) (UniProt P16473); assay: qHTS assay to identify small molecule agonists of the thyroid stimulating hormone receptor (TSHR) signaling pathway (AID 1224843; calls by dose curve; further: nearly all actives have a fitted effect of over 45% in size)
# Procedure, shortened: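 Using 15 concentrations per compound in triplicate, cAMP production was monitored in TSHR-HEK293 cells after 30 min compound incubation at RT; HTRF reagents followed, with fluorescence intensity recorded after 1 h.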
# [8] = qHTS assay to identify small molecule agonists of the hypoxia (HIF-1) signaling pathway - cell viability counter screen (AID 1224844; calls by dose curve; further: nearly all actives have a fitted effect of over 50% in size)
# Procedure, shortened: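 Cytotoxicity was measured in parallel with the HRE-driven beta-lactamase readout: after 17 hrs of compound exposure at 37C, HRE-bla ME-180 cells received CellTiter-Glo and luminescence was recorded 30 min later.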
# [9] = qHTS assay to identify small molecule agonists of H2AX (AID 1224845; active means well fitted activation curve with a large enough effect in the signal ratio in the repeat runs, not every such curve was filed as active; the % refers to the signal ratio)
# Procedure, shortened: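 Wild-type CHO-K1 cells plated overnight, then exposed 3 hr at 37C to compounds at 15 concentrations (0.76% DMSO). Lysed, then HTRF anti-pH2AX(S139)-cryptate/anti-H2AX-d2 detection after 24 hr at room temperature; emissions 665 and 620 nm.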
# [10] = qHTS assay to identify small molecule agonists of the hypoxia (HIF-1) signaling pathway (AID 1224846; active means well fitted activation curve with a large enough effect in the signal ratio in the repeat runs, not every such curve was filed as active; the % refers to the signal ratio)
# Procedure, shortened: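 Compounds from the Tox21 10K library, dissolved in DMSO, are tested for induction of a hypoxia response element–controlled beta-lactamase reporter in ME-180 cells. Exposure lasts 17 hrs at 37C after a 5 hr settling period, followed by CCF4-AM FRET substrate.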
# [11] = qHTS assay to identify small molecule agonists of H2AX - cell viability counter screen (AID 1224847; calls by dose curve; further: nearly all actives have a fitted effect of over 30% in size; further: potency means the concentration at half of the fitted maximal effect)
# Procedure, shortened: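 Viability of CHO-K1 (wild type) cells after 3 hr compound exposure was measured by CellTiter-Glo luminescence.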
# [12] = qHTS RealTime-Glo MT Cell Viability Assay in HepG2 cells - 24 hour (AID 1224867); further: nearly all actives have a fitted effect of over 50% in size
# Procedure, shortened: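 Compound treatment began 5 h after plating HepG2 cells (600/well) with NanoLuc luciferase and prosubstrate. Plates stayed at 37 C for 40 h; luminescence was captured at six time points, 0 h through 40 h.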
# [13] = A CellTox Green Cytotoxicity Assay to monitor cytotoxicity in HEK293 cells - 0 hour (AID 1224869); further: nearly all actives have a fitted effect of over 50% in size
# Procedure, shortened: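 Cells (HEK293, 600/well) and dye reagent are dispensed together. After 5 h at 37 C, 23 nL compound is pinned in. Plates stay at 37 C for 40 h with fluorescence read at 0h, 8h, 16h, 24h, 32h and 40h.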
# [14] = qHTS assay to identify small molecule antagonists of the estrogen related receptor signaling pathway with the pleiotropic PPARgamma coactivator (PGC) from Tox21 10K library (AID 1224841; call rule not given here; further: actives are mostly falling curves and most rising ones were filed inactive; nearly all actives have a fitted effect of over 50% in size)
# Procedure, shortened: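 Steps: plate 2,000 PGC/ERR cells per well; incubate 6 h at 37 C with 5% CO2; transfer compounds from DMSO stocks by pin tool; incubate 18 h at 37 C; add One-Glo; measure luminescence 30 min later.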
# [15] = qHTS assay to identify small molecule agonists of the estrogen related receptor signaling pathway with the pleiotropic PPARgamma coactivator (PGC) from Tox21 10K library (AID 1224842); further: nearly all actives have a fitted effect of over 15% in size
# Procedure, shortened: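 PGC/ERR reporter cells (NTP line) were seeded 2,000 per well, rested 6 h at 37 C/5% CO2, then pin-dosed with compounds in DMSO for 18 h at 37 C; luciferase read by One-Glo luminescence after 30 min at room temperature.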
# [16] = qHTS assay to identify small molecule antagonists of the estrogen related receptor (ERR) signaling pathway from Tox21 library (AID 1224848); further: nearly all actives have a fitted effect of over 50% in size
# Procedure, shortened: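 Tox21 10K compounds in DMSO tested for ERR pathway antagonism in NTP's ERR cell line; 18 h, 37 C exposure; ONE-Glo luminescence.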
# [17] = qHTS assay to identify small molecule agonists of the constitutive androstane receptor (CAR) signaling pathway - cell viability counter screen (AID 1224836); further: nearly all actives have a fitted effect of over 45% in size
# Procedure, shortened: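 Fluorescence from CellTiter-Fluor indicates live cells after 23 h exposure. The human hepatoma line expresses hCAR and a CYP2B6-2.2kb reporter. Incubation medium contains 0.75 uM PK11195 (final).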
# [18] = qHTS assay to identify small molecule agonists of the estrogen related receptor (ERR) signaling pathway from Tox21 library (AID 1224849; calls by dose curve; further: nearly all actives have a fitted effect of over 15% in size); conditions: ERR reporter cell line, ONE-Glo luciferase, 18 h; at 92.4 µM (top of the series) unless noted
# Procedure, shortened: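 Cells carrying the ERR reporter were plated and allowed to settle for 6 h, exposed to library compounds for 18 h at 37 C, then lysed with ONE-Glo and luminescence measured.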
# [19] = qHTS RealTime-Glo MT Cell Viability Assay in HEK293 cells - 32 hour (AID 1224868); further: nearly all actives have a fitted effect of over 50% in size; further: potency means the concentration at half of the fitted maximal effect
# Procedure, shortened: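 Quantitative high-throughput screen of the Tox21 10K library in HEK293: cells and RealTime-Glo reagents plated together, compound added at 5 h, luminescence monitored through 40 h at 37 C.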
# Chain of Thyrotropin receptor (Homo sapiens) (P16473 whole entry, looked up): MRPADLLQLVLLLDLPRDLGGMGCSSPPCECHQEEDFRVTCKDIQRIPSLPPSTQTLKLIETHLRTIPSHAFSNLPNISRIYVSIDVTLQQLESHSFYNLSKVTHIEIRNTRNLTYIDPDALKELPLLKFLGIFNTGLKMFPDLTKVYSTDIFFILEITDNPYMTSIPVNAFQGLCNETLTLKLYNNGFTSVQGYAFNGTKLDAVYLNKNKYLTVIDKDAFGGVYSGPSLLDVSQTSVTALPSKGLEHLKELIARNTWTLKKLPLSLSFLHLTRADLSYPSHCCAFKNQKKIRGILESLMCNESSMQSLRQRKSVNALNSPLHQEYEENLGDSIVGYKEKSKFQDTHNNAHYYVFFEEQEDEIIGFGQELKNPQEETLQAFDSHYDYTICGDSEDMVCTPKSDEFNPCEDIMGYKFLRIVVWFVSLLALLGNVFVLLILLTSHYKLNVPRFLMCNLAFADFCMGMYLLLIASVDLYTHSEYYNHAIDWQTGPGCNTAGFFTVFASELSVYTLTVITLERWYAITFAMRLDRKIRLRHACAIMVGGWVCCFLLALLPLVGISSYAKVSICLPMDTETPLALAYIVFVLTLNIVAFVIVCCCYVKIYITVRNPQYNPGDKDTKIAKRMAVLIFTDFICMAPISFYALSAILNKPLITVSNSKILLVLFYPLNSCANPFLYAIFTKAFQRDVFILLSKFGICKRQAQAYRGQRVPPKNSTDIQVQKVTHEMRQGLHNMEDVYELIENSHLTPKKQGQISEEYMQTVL
# Chain of Nuclear receptor subfamily 1 group I member 3 (Homo sapiens) (Q14994 whole entry, looked up): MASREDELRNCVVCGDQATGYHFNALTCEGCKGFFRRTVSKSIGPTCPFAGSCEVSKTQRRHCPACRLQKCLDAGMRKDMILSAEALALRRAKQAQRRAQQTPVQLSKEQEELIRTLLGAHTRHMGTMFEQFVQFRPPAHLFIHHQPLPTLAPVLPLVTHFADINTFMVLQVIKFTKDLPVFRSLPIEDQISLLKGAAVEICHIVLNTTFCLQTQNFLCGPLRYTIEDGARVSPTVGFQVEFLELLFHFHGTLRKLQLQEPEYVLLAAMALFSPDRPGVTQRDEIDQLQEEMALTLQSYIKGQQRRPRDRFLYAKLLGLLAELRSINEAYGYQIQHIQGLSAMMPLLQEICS
# Chain of Luciferin 4-monooxygenase (Photinus pyralis) (P08659 whole entry, looked up): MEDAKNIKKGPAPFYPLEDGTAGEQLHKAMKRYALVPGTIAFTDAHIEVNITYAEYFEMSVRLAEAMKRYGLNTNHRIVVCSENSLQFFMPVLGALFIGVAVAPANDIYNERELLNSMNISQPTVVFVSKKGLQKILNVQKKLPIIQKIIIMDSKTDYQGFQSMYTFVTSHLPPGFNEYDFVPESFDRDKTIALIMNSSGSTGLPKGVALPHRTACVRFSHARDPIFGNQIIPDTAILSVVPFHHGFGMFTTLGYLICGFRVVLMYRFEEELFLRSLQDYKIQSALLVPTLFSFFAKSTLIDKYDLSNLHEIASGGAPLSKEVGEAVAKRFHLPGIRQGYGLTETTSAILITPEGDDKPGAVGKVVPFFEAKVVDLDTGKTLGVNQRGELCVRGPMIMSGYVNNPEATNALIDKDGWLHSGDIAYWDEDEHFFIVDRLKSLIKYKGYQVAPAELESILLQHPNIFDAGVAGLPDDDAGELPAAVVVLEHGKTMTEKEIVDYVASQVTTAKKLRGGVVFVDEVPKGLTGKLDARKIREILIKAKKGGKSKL
Compound,Potency [1],Potency [2],Potency [3],Potency [4],Potency [5],Potency [6],Potency [7],Potency [8],outcome [9],outcome [10],Potency [11],Potency [12],outcome [13],Potency [14],Potency [15],Potency [16],Potency [17],"activity change, positive = activation [18]",Potency [19],cytotoxicity [13]
C=CCCC#N,inactive,inactive,inactive,inactive,inactive,inactive,inactive,inactive,inactive,inactive,inactive,inactive,inactive,,,,,,,
CN(C)C1CCCCC1,inactive,inactive,,inactive,inactive,inactive,,inactive,inactive,inactive,inactive,inactive,inactive,inactive,inactive,inactive,,,,
CCN(CCO)CCn1c(Cc2ccccc2)nc2c1c(=O)n(C)c(=O)n2C,inactive,,inactive,inactive,inactive,inactive,inactive,inactive,inactive,inactive,inactive,inactive,inactive,inactive,inactive,inactive,inactive,-1.48% [at 42.5 µM] (inactive),inactive,
CCNc1nc(Cl)nc(NC(C)(C)C)n1,inactive,inactive,inactive,inactive,,inactive,,inactive,inactive,,inactive,inactive,inactive,,,,,,inactive,
Cc1ccc2cc(C)ccc2c1,inactive,,inactive,inactive,inactive,inactive,,inactive,inactive,inactive,inactive,inactive,inactive,inactive,inactive,inactive,inactive,0.0091% (inactive),inactive,
CCC(C(N)=O)N1CCCC1=O (stereo not given),inactive,,inactive,inactive,inactive,inactive,inactive,inactive,,inactive,inactive,inactive,inactive,,,,inactive,,inactive,
C[C@H]1CCCC(=O)CCC/C=C/c2cc(O)cc(O)c2C(=O)O1,26.3 µM (active) and 17.8 µM (active),inactive,,20.9 µM (active),inactive,23.4 µM (active),,inactive,inactive,inactive,86.5 µM (active) and inactive,inactive,inactive,,,,,,21.1 µM (active),
O=P(O)(O)CN(CP(=O)(O)O)CP(=O)(O)O,inactive,inactive,inactive,,,inactive,inactive,inactive,inactive,inactive,inactive,inactive,,,,,,,,9.86% [at 15.8 µM] (inactive)
CN1COCN(Cc2cnc(Cl)s2)/C1=N\[N+](=O)[O-],inactive,inactive,,,,inactive,inactive,inactive,inactive,inactive,inactive,inactive,inactive,,,,,,inactive,
